# Measured values taken from ChEMBL document CHEMBL1201862, “PubChem BioAssay data set” (2004).
# Screen size: about 390,000 compounds; about 17,000 (4.4%) were called active. About 8% were inconclusive and are not listed. The rule behind the calls is not given here. Many of the other results were omitted from the sample, so actives are more common in it than they were.
# Biological target: T1, Lysine-specific demethylase 4A (Homo sapiens) (UniProt O75164)
# T1 sequence (whole entry): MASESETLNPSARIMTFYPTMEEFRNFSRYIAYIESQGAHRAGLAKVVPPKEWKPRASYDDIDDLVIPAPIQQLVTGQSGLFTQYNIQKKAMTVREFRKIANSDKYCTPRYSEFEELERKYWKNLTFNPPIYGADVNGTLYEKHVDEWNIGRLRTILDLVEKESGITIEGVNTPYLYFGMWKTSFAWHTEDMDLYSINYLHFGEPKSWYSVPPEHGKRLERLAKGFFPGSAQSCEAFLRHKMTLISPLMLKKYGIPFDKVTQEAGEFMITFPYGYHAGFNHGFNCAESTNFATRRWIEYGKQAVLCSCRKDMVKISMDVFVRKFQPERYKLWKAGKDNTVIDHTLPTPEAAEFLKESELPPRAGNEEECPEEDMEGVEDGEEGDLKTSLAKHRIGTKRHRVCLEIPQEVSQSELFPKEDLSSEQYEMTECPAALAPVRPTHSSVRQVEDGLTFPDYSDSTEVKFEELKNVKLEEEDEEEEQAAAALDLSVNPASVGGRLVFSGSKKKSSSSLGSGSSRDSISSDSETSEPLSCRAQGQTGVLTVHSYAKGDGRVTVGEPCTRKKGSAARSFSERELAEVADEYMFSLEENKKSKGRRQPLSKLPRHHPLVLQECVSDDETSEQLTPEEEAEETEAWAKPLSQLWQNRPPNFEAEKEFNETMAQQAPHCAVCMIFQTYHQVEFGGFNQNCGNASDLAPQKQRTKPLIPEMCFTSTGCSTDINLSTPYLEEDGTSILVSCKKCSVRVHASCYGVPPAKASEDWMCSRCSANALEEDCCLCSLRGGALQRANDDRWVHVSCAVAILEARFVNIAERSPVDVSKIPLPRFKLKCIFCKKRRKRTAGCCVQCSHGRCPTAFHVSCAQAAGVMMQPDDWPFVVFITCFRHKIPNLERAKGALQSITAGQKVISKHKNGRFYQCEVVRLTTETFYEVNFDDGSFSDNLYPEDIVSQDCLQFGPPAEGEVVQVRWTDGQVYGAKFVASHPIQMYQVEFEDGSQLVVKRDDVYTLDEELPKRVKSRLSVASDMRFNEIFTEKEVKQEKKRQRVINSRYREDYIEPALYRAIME
# Experiment: qHTS Assay for Inhibitors of JMJD2A-Tudor Domain. [Related pubchem assays (depositor defined):AID504402]
# Type: functional
row,Compound,Potency
1,Cl.NC(CCC(=O)O)C(=O)O (stereo not drawn),3.55 µM (active)
2,CCCc1nnc(NC(=O)C2C(=O)c3cccc4c3N(CC4)C2=O)s1 (stereo not drawn),44.7 µM (active)
3,Cl.N[C@@H](CCC(=O)O)C(=O)O,20 µM (active)
